Laboratory results from PubChem BioAssay (Tox21).
Inconclusive results are not listed. Active and inactive are the calls of the source. Unless noted, calls come from the whole dose curve; as a rule, active = well fitted curve in the direction sought with a large enough effect in the repeat runs; inconclusive = weak or mixed curves; inactive = no such curve, though single readings can be large; an effect the other way counts as inactive or inconclusive.

Experiments:
[1] = A CellTox Green Cytotoxicity Assay to monitor cytotoxicity in HepG2 cells - 0 hour (AID 1224882); note: nearly all actives have a fitted effect of over 35% in size
Outline: (§1)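 First, HepG2 cells (600/well) mixed with reagent were plated; second, after 5 h at 37 C they received compounds via pintool; third, fluorescence was measured at 0 h through 40 h at 8 h intervals.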

[2] = A CellTox Green Cytotoxicity Assay to monitor cytotoxicity in HepG2 cells - 32 hour (AID 1224883); note: nearly all actives have a fitted effect of over 50% in size; note: potency is the fitted concentration of half-maximal effect
Outline: as §1

[3] = A CellTox Green Cytotoxicity Assay to monitor cytotoxicity in HEK293 cells - 8 hour (AID 1224884); note: nearly all actives have a fitted effect of over 35% in size
Outline: (§2)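 Dead-cell fluorescence measured kinetically: asymmetric cyanine dye, HEK293, 600 cells/well, 5 h settle, 23 nL cpd/DMSO, 37 C, reads 0–40 h every 8 h.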

[4] = qHTS RealTime-Glo MT Cell Viability Assay in HepG2 cells - 16 hour (AID 1224885); note: nearly all actives have a fitted effect of over 50% in size; note: potency is the fitted concentration of half-maximal effect
Outline: (§3)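 Real-time, nonlytic viability: 600 HepG2 cells/well mixed with NanoLuc enzyme plus prosubstrate; 5 h settle, compound (DMSO) added by pintool; luminescence monitored over 40 h at 37 C.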

[5] = A CellTox Green Cytotoxicity Assay to monitor cytotoxicity in HEK293 cells - 16 hour (AID 1224888); note: nearly all actives have a fitted effect of over 35% in size
Outline: as §2

[6] = qHTS RealTime-Glo MT Cell Viability Assay in HepG2 cells - 0 hour (AID 1224889); note: nearly all actives have a fitted effect of over 50% in size
Outline: as §3

[7] = A CellTox Green Cytotoxicity Assay to monitor cytotoxicity in HepG2 cells - 8 hour (AID 1224890); note: nearly all actives have a fitted effect of over 45% in size; note: potency is the fitted concentration of half-maximal effect
Outline: as §1

[8] = qHTS assay to identify small molecule antagonists of the estrogen receptor alpha (ER-alpha) signaling pathway using the BG1 cell line in the presence of 0.1 nM 17-beta-estradiol - cell viability counter screen (AID 1259241); note: nearly all actives have a fitted effect of over 40% in size; note: potency is the fitted concentration of half-maximal effect
Outline: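 Estradiol-stimulated (0.1 nM) VM7Luc4E2 cells exposed to compounds 22 hr; viability measured by fluorescence of cleaved CellTiter-Fluor substrate after 30 min.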

[9] = qHTS assay to identify small molecule antagonists of the androgen receptor (AR) signaling pathway using the MDA cell line in the presence of 0.5 nM R1881 - cell viability counter screen (AID 1259242); note: nearly all actives have a fitted effect of over 45% in size; note: potency is the fitted concentration of half-maximal effect
Outline: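 qHTS format. MDA-kb2 (MMTV-luc, AR/GR responsive) + cpd + 0.5 nM R1881 final, 16 hr 37C/0% CO2 → CellTiter-Fluor 30 min → fluorescence intensity.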

[10] = qHTS assay to identify small molecule HDAC inhibitors (AID 1259364); note: potency is the fitted concentration of half-maximal effect;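 note: wild-type HCT-116 cells with endogenous class I/II HDAC activity; nearly all actives have a fitted effect of over 45% in size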
Outline: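 Quantitative high-throughput format: overnight-seeded HCT-116 cells got compounds for 2 hr at 37C; HDAC-Glo I/II reagent added, 30 min RT, luminescence measured.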

[11] = qHTS assay to identify small molecule HDAC inhibitors - cell viability counter screen (AID 1259365); note: series mostly up to about 92 µM; nearly all actives have a fitted effect of over 50% in size
Outline: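 After overnight seeding at 1,500 cells per well, wild-type HCT-116 cultures took up compounds in DMSO for 2hr at 37 C. Viable cell content came from luminescence with CellTiter-Glo.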

[12] = qHTS assay to identify small molecule agonists of the sonic hedgehog signaling (Shh) pathway - cell viability counter screen (AID 1259366); note: nearly all actives have a fitted effect of over 50% in size; note: potency is the fitted concentration of half-maximal effect
Outline: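 Same-well cytotoxicity read. Gli1-Luc reporter 3T3 cells; compounds 24hr, 37C/5% CO2; CellTiter-Fluor fluorescence.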

[13] = qHTS assay to identify small molecule antagonists of the sonic hedgehog signaling (Shh) pathway - cell viability counter screen (AID 1259367); note: nearly all actives have a fitted effect of over 55% in size; note: potency is the fitted concentration of half-maximal effect
Outline: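 Fluorescence read-out (CellTiter-Fluor, 1 hr at 37C) taken after 23 hr compound treatment of 3T3 Gli1-Luc cells stimulated with conditioned medium. Cells were seeded at 2,000 per well and pre-incubated 4 hr.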

[14] = qHTS assay to identify small molecule agonists of the sonic hedgehog signaling (Shh) pathway (AID 1259368; calls by dose curve; note: nearly all actives have a fitted effect of over 15% in size; note: potency is the fitted concentration of half-maximal effect)
Outline: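 Quantitative high-throughput format using a Gli1-driven firefly luciferase reporter line derived from NIH/3T3 cells. After a 24 hr compound treatment at 37 C and 5% CO2, luminescence reported Gli1 response element activity.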

[15] = qHTS assay to identify small molecule antagonists of the sonic hedgehog signaling (Shh) pathway (AID 1259369; calls by dose curve; note: nearly all actives have a fitted effect of over 45% in size; note: potency is the fitted concentration of half-maximal effect)
Outline: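 Stable Gli1-Luc reporter NIH/3T3 clone; quantitative HTS in stimulated mode with conditioned medium. Luminescence measured after 24hr compound treatment at 37 C.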

[16] = biological target: Androgen receptor (Homo sapiens) (UniProt P10275); test: qHTS assay to identify small molecule antagonists of the androgen receptor (AR) signaling pathway using the MDA cell line in the presence of 0.5 nM R1881 (AID 1259243); note: nearly all actives have a fitted effect of over 50% in size; note: potency is the fitted concentration of half-maximal effect
Outline: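 Antagonist mode quantitative HTS in MDA-kb2 MMTV-luciferase cells, agonist R1881 at 0.5 nM final, 16 hr exposure at 37C and 0% CO2, luminescent detection.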

[17] = qHTS assay to identify small molecule phospholipidosis (PLD) inducers (AID 1259344; active = well fitted curve in the direction sought with a large enough effect; an effect the other way counts as inactive or inconclusive)
Outline: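 Read-out is LipidTOX Red fluorescence (ex 595/em 615) imaged in HepG2 cells after 24 h compound exposure at 37 C, with Hoechst nuclear counterstain (ex 352/em 461) allowing per-cell normalisation.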

[18] = biological target: Estrogen receptor (Homo sapiens) (UniProt P03372); test: qHTS assay to identify small molecule antagonists of the estrogen receptor alpha (ER-alpha) signaling pathway using the BG1 cell line in the presence of 0.1 nM 17-beta-estradiol (AID 1259244); note: nearly all actives have a fitted effect of over 50% in size; note: potency is the fitted concentration of half-maximal effect
Outline: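 Reporter is a stably transfected luciferase under four estrogen responsive elements in VM7Luc4E2 cells expressing native full-length ER-alpha; inhibition of 0.1 nM (final) 17beta-estradiol-driven signal over 22 h is read by luminescence.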

[19] = qHTS RealTime-Glo MT Cell Viability Assay in HEK293 cells - 8 hour (AID 1224887); note: nearly all actives have a fitted effect of over 50% in size; note: potency is the fitted concentration of half-maximal effect
Outline: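 600 HEK293 cells per well, dispensed already mixed with RealTime-Glo MT reagents. Compound dosing came 5 h later. The same wells were read for luminescence at 0, 8, 16, 24, 32 and 40 h of exposure at 37 C.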

[20] = qHTS RealTime-Glo MT Cell Viability Assay in HEK293 cells - 24 hour (AID 1224886)
Outline: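 Cells + reagent dispensed (600 cells/well, HEK293) → 5 h at 37 C/5% CO2 → 23 nL compound in DMSO pinned → 40 h at 37 C → luminescence read at 0, 8, 16, 24, 32, 40 h.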

Measured: Potency

Sequence of Estrogen receptor (Homo sapiens) (P03372 whole entry, looked up): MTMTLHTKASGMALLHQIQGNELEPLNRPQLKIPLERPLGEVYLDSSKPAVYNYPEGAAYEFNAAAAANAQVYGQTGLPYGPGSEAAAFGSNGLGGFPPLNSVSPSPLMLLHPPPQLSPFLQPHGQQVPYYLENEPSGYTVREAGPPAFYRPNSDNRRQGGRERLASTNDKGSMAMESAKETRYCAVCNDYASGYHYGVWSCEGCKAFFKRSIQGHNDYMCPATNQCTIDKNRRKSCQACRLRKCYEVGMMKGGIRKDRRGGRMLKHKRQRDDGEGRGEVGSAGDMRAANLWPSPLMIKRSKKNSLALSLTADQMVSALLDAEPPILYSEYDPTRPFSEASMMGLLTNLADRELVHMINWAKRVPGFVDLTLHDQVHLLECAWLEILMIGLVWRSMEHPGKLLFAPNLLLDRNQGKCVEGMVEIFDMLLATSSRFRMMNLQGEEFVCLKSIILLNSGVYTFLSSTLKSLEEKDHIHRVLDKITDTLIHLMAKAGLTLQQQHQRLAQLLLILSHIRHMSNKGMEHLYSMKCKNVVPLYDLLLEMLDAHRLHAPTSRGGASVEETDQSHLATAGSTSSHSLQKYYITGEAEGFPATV
Sequence of Androgen receptor (Homo sapiens) (P10275 whole entry, looked up): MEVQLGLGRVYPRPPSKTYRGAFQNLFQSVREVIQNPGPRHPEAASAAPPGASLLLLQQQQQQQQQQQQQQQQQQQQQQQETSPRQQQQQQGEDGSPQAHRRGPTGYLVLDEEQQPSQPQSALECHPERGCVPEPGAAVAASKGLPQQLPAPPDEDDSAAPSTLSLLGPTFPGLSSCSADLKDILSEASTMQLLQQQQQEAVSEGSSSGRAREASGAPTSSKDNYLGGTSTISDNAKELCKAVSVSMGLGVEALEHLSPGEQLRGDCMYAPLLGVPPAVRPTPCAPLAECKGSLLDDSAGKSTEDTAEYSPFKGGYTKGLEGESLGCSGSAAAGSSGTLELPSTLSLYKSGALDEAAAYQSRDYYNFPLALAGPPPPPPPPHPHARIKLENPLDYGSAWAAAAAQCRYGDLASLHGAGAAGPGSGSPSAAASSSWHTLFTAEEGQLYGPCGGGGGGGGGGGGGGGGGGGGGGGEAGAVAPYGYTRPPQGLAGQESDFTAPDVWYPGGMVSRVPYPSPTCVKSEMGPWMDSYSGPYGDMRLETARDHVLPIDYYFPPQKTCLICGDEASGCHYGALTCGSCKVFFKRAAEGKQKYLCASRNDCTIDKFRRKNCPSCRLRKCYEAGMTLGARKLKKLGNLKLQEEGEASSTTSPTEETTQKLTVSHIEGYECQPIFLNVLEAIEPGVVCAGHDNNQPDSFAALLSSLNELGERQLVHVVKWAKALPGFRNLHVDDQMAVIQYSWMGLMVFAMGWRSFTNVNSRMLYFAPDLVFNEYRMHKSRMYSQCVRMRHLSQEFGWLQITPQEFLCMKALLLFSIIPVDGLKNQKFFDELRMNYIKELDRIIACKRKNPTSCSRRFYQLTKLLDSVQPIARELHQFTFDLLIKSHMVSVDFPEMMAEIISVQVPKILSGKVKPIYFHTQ

CCOc1cc(C(C)(C)C)ccc1C1COC(c2c(F)cccc2F)=N1 (stereo not drawn)
active: [15] 2.95 µM
not listed: [16] | [17] | [18] | [19] | [20]
inactive: all other assays above

CC[C@H]1C[C@@H]2C[C@H]3c4[nH]c5ccc(OC)cc5c4CCN(C2)[C@@H]13
active: [2] 54 µM | [16] 60.1 µM | [12] 53.5 µM | [13] 60.1 µM
inactive: [1] | [3] | [4] | [5] | [6] | [17] | [10] | [11] | [14]

O=C(Cl)c1ccc(Cl)cc1
not listed: [6] | [17] | [19] | [20]
inactive: all other assays above

Clc1ccc(-c2ccc(Cl)c(Cl)c2Cl)c(Cl)c1Cl
not listed: [13] | [16] | [17] | [20]
inactive: all other assays above

O=C(O)c1cc[c]([Hg][Cl])cc1
inactive: [1] | [3] | [6] | [8] | [18] | [11] | [14]
active: [2] 21.9 µM | [4] 30.9 µM | [7] 38.9 µM | [10] 30.6 µM | [12] 27.3 µM | [13] 43.3 µM

Clc1ccc(Oc2ccccc2)cc1
not listed: [12] | [17] | [20]
inactive: all other assays above

Cc1cc(C(F)(C(F)(F)F)C(F)(F)F)ccc1NC(=O)c1cccc(I)c1C(=O)NC(C)(C)CS(C)(=O)=O
active: [14] 13.8 µM
not listed: [15] | [16] | [17] | [20]
inactive: all other assays above

CN(C)[C@@H]1C(=O)C(C(N)=O)=C(O)[C@@]2(O)C(=O)C3=C(O)c4c(O)ccc(Cl)c4[C@@](C)(O)[C@H]3C[C@@H]12
active: [15] 55.6 µM
not listed: [7] | [16] | [18] | [20]
inactive: all other assays above

CC(C)(O)c1cnn2c(-c3ccc(F)c(-c4c(F)cccc4C#N)c3)cnc2n1
active: [20] 5.49 µM | [16] 61.1 µM | [15] 4.33 µM
not listed: [6] | [12] | [13] | [17] | [18] | [19]
inactive: all other assays above

CC(=O)C(Cl)(Cl)Cl
active: [8] 20.9 µM | [9] 14.8 µM | [16] 9.35 µM | [18] 11.8 µM | [12] 20.9 µM | [13] 16.6 µM | [15] 5.9 µM
not listed: [6] | [17] | [19] | [20]
inactive: all other assays above

NC(=O)c1ccc(N)nc1
not listed: [16] | [17] | [18] | [20]
inactive: all other assays above

O=S(=O)(c1ccc(Cl)cc1)c1ccc(Cl)cc1
not listed: [15] | [16] | [18] | [19] | [20]
inactive: all other assays above

ClC(Cl)=C(c1ccc(Cl)cc1)c1ccc(Cl)cc1
not listed: [16] | [17] | [19] | [20]
inactive: all other assays above

O=C/C(Cl)=C(/Cl)C(=O)O
active: [2] 54.9 µM | [15] 38.6 µM
not listed: [12] | [13] | [16] | [17] | [20]
inactive: all other assays above

CC(C)(C)C(O)/C(=C\c1ccc(Cl)cc1Cl)n1cncn1 (stereo not drawn)
inactive: [1] | [3] | [5] | [6] | [7] | [10] | [11] | [14]
active: [2] 59.3 µM | [20] 26.5 µM | [19] 47.1 µM | [18] 74 µM | [13] 65.9 µM | [15] 7.4 µM
